Measured values reported in PubChem BioAssay (NCI).
Compounds without any hit were thinned out: in the full panel of roughly 79,000, 15% have a hit. A number with no mark means an inactive call. Activity calls are given as the source filed them. No stated cut-off is given here; in the data, active means growth inhibition above about 70%; inactive means the rest.

Experiments:
[1] = NCI Yeast Anticancer Drug Screen. Data for the rad50 strain (AID 155);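 further: 0% = growth of vehicle-only cultures of the same strain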; details: S. cerevisiae rad50 strain growth inhibition, active compounds read high
Summary of the method: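 Yeast carrying a defined DNA repair defect were exposed to test compounds, and growth was compared with vehicle-treated controls to give percent inhibition.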

[2] = NCI Yeast Anticancer Drug Screen. Data for the mec2-1 strain (AID 157); details: S. cerevisiae mec2-1 strain, active compounds read high
Summary of the method: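 Test agents were screened against the mec2-1 yeast strain, with defined DNA repair or cell cycle alteration. Growth was scored as inhibition against vehicle-only controls.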

[3] = NCI Yeast Anticancer Drug Screen. Data for the sgs1 mgt1 strain (AID 161);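 further: 0% = growth of cultures given vehicle only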; details: S. cerevisiae sgs1 mgt1 strain, active compounds read high
Summary of the method: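 Read-out: growth inhibition vs vehicle controls. Cells: mutant yeast strain deficient in DNA damage repair.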

[4] = NCI Yeast Anticancer Drug Screen. Data for the cln2 rad14 strain (AID 165);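 further: 0% = growth equal to vehicle treated cultures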; details: S. cerevisiae cln2 rad14 strain, active compounds read high
Summary of the method: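 Growth of compound-exposed yeast (cln2 rad14 genotype) measured and expressed as inhibition relative to vehicle.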

[5] = NCI Yeast Anticancer Drug Screen. Data for the bub3 strain (AID 167); details: S. cerevisiae bub3 mutant strain, active compounds read high
Summary of the method: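 Compounds were applied to a genetically altered yeast strain carrying a cell-cycle control defect. Growth inhibition was scored against vehicle-treated controls.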

[6] = NCI Yeast Anticancer Drug Screen. Data for the mlh1 rad18 strain (AID 175); details: S. cerevisiae mlh1 rad18 strain growth inhibition, active compounds read high
Summary of the method: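 In this whole-cell yeast screen, a strain with altered DNA damage repair is challenged with compound, and its growth is measured against matched vehicle-treated controls.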

[7] = at 5.0 µM (retest, dose inferred, filed as 0.5)
[8] = at 50.0 µM (retest, dose inferred, filed as 5.0)

Structure (SMILES)	growth inhibition [1, 7]	growth inhibition [1, 8]	growth inhibition ([1]; at 50.0 µM)	growth inhibition [2, 7]	growth inhibition [2, 8]	growth inhibition ([2]; at 50.0 µM)	growth inhibition [3, 7]	growth inhibition [3, 8]	growth inhibition ([3]; at 50.0 µM)	growth inhibition [4, 7]	growth inhibition [4, 8]	growth inhibition ([4]; at 50.0 µM)	growth inhibition [5, 7]	growth inhibition [5, 8]	growth inhibition ([5]; at 50.0 µM)	growth inhibition [6, 7]	growth inhibition [6, 8]	growth inhibition ([6]; at 50.0 µM)
OC(CCN1CCCCC1)(Cc1ccccc1)c1cccc(Cl)c1 (configuration not stated)	8%	46%	58.1%	4%	40%	26.6%	28%	78% (active)	73.1% (active)	17%	52%	77.8% (active)	15%	62%	50.9%	17%	64%	60.3%
CC(C)c1ccc(C2C3=C(N=C4SCC(=O)N42)C(=O)c2ccccc23)cc1 (configuration not stated)	7%	-6%	86.7% (active)	-20%	3%	68.2%	-6%	5%	89.2% (active)	-31%	8%	83% (active)	-41%	41%	80.3% (active)	-39%	2%	42.2%
COC(=O)CC1C(=O)OCc2c1cc1n(c2=O)Cc2c-1nc1ccccc1c2OC (configuration not stated)	15%	77% (active)	94.4% (active)	4%	15%	9.05%	-4%	-1%	10%	-12%	-7%	20.4%	-2%	11%	12.7%	7%	1%	51.2%
COc1cc2c(cc1O)CCCCC2	4%	4%	41.1%	3%	-2%	-29.2%	1%	8%	6.9%	-2%	-7%	0%	-4%	0%	-7.5%	-3%	3%	43%
CCCC(=O)Oc1ccc(-c2ccccc2)cc1Br	2%	83% (active)	96.5% (active)	2%	86% (active)	91.5% (active)	4%	81% (active)	94.5% (active)	6%	84% (active)	86.7% (active)	18%	77% (active)	91.1% (active)	-1%	73% (active)	95.9% (active)
Nc1ncnc2nc[nH]c12.[Ag]	98% (active)	99% (active)	99.3% (active)	99% (active)	100% (active)	99.7% (active)	97% (active)	99% (active)	99.7% (active)	99% (active)	99% (active)	98.5% (active)	99% (active)	99% (active)	99.5% (active)	97% (active)	99% (active)	99.7% (active)
CC(C)(Br)C(=O)/C=C/c1ccc(Cl)cc1	92% (active)	100% (active)	99.5% (active)	92% (active)	100% (active)	99.7% (active)	94% (active)	99% (active)	99.6% (active)	89% (active)	100% (active)	99.7% (active)	38%	99% (active)	99.3% (active)	97% (active)	100% (active)	99.4% (active)
CCOC(CN(C)C(=O)Nc1ccc(Cl)c(Cl)c1)OCC	-31%	52%	63.7%	2%	61%	32.7%	-15%	56%	58.6%	-17%	45%	67.8%	-26%	71% (active)	54.9%	-25%	84% (active)	38.7%
OCCSC(=S)Nc1ccc(Cl)c(Cl)c1	47%	99% (active)	99.6% (active)	10%	100% (active)	99.7% (active)	78% (active)	100% (active)	99.8% (active)	0%	99% (active)	99.5% (active)	44%	99% (active)	99.8% (active)	85% (active)	99% (active)	99.5% (active)
CCCCCCCCCCCCNCc1ccc(Cl)c(Cl)c1	72% (active)	96% (active)	99.8% (active)	91% (active)	98% (active)	99.7% (active)	89% (active)	98% (active)	99.8% (active)	58%	90% (active)	99.6% (active)	76% (active)	96% (active)	97% (active)	87% (active)	96% (active)	99.7% (active)
O=C(OCc1ccccc1)C(O)c1ccccc1 (configuration not stated)	-2%	16%	24.1%	2%	6%	-7.1%	-1%	3%	-14.7%	-4%	1%	41.1%	-3%	-2%	18.4%	-1%	10%	16.2%
O=C(Nc1ccc(Cl)cc1)NS(=O)(=O)c1ccc2c(c1)CCC2	-18%	35%	59.2%	-40%	16%	39.4%	-30%	57%	69.8%	-23%	38%	59%	-14%	62%	30.4%	-47%	27%	45.6%
Cc1ccc(NC(=O)Oc2ccc(C(C)(C)C)cc2Br)cc1NC(=O)Oc1ccc(C(C)(C)C)cc1Br	8%	26%	40.1%	-4%	13%	60%	3%	14%	49.7%	2%	11%	19.9%	0%	28%	28.4%	4%	53%	79.2% (active)
Nc1ccccc1/C=C1/Sc2cc[nH]c2C1=O	2%	5%	4.9%	1%	-1%	5.55%	-2%	-5%	-15.8%	-1%	-3%	3.1%	15%	40%	83.8% (active)	3%	10%	-9.8%
CC(C)CC(NC(=O)SCc1ccccc1)C(=O)O (configuration not stated)	-2%	35%	3.35%	-12%	-5%	1.6%	-1%	-1%	3%	5%	8%	15.4%	2%	1%	-5.95%	3%	24%	14.8%
Cc1ccc(C2CC(c3cccc([N+](=O)[O-])c3)=Nc3ccccc3S2)cc1 (configuration not stated)	0%	19%	57.5%	0%	31%	15.9%	-1%	46%	57.3%	-6%	-4%	36.4%	11%	78% (active)	88% (active)	2%	29%	60.8%
COC(=O)C(=O)CC(=O)c1cccc(Cl)c1	16%	99% (active)	74.5% (active)	18%	100% (active)	77% (active)	18%	99% (active)	64.2%	6%	99% (active)	21.8%	13%	99% (active)	82.7% (active)	12%	99% (active)	74.7% (active)
CN(C)C(=S)SSSSC(=S)N(C)C	96% (active)	99% (active)	96.9% (active)	98% (active)	99% (active)	96.7% (active)	98% (active)	99% (active)	98.3% (active)	65%	99% (active)	93.3% (active)	96% (active)	99% (active)	96.8% (active)	97% (active)	99% (active)	97% (active)
C[C@@]12C[C@@H](Br)[C@H](Br)C[C@]1(C)O2	0%	16%	94.5% (active)	-1%	8%	98.7% (active)	0%	15%	98.1% (active)	-2%	2%	64.5%	-6%	0%	55%	-1%	6%	93.2% (active)
